An excerpt weighted towards active compounds, which were near 5.4% of everything screened.
APOBEC3G inh = blocks human APOBEC3G single-stranded DNA deamination. Q9HC16. recombinant A3G, ssDNA deamination FAM/TAMRA fluorescence. inhibition, % at 20 µM. 330,000 tested, 0.28% active. AID 493012;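 active means inhibition of at least 40% at 20 µM, with no more than 30% in the related APOBEC3A deaminase screen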
Target sequence (Q9HC16 whole entry, looked up): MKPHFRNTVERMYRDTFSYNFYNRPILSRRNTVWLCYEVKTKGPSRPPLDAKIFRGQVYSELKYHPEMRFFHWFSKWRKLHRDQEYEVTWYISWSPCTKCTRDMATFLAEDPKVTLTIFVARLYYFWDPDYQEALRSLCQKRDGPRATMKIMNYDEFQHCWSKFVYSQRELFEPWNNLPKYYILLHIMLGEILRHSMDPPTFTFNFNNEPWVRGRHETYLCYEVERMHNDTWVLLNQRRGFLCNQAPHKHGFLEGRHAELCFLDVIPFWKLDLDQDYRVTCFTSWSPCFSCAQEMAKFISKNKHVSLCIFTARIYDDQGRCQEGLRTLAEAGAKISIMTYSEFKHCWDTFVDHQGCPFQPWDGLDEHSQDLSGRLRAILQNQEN
ALR inh = human ALR oxidase inhibition via reduced H2O2; purified ALR, DTT oxidation, H2O2 HRP-luminol luminescence; P55789; inhibition, % (concentration not given with the values); 290,000 tested, 3.8% active;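 active means mean replicate inhibition above about 79%, with every replicate also reaching it, limit read from the data; inconclusive means only one of the two criteria met; inactive means mean below limit and not every replicate reaching it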
A3A deaminase = human APOBEC3A DNA deaminase inhibition. recombinant A3A, FAM/TAMRA ssDNA deamination fluorescence. 330,000 tested, 0.41% active. AID 493011. inhibition, % at 20 µM;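 active means at least 40% inhibition at 20 µM here, with at most 30% in a related deaminase screen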
aDG glyco act = alpha-DG glycosylation activation. Pro5-aDG cells, alpha-DG glycosylation AlphaScreen (IIH6); 0% Pro5, 100% B10-LARGE cell signal. activation, % at 10 µM. 360,000 tested, 0.22% active. AID 624168;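 active means activation of at least 8% versus controls, or a plate z-score of at least 8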;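 further: Pro5 are CHO cells carrying HIG-tagged alpha-DG that lacks glycosylation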
rCAG binder = molecules binding r(CAG) RNA repeats. r(CAG) RNA repeat, TO-PRO-1 dye displacement fluorescence. AID 651821. 370,000 tested, 1.3% active. inhibition, % at 3 µM;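 active means inhibition above the plate cutoff, the mean of all test compounds on that plate plus 3 SD, cut at about 35% in these data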;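 further: higher means more dye released from RNA so lower well fluorescence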
PHOSPHO1 block = inhibitors of human PHOSPHO1 phosphatase | Q8TCT1 | recombinant PHOSPHO1, absorbance phosphatase assay | inhibition, % at 13.3 µM | 290,000 tested, 1.1% active | AID 1565; in the data active means inhibition above about 60%
Target sequence (Q8TCT1 whole entry, looked up): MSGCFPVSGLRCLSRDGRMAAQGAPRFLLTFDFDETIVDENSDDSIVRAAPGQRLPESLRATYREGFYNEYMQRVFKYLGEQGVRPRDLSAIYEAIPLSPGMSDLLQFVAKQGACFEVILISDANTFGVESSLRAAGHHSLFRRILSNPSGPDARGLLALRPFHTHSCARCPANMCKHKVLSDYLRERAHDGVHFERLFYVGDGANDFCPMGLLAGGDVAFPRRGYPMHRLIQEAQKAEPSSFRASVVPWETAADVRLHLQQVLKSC
Each line names hits and unclear results; the compound was inactive in the other large screens.

CC(C)Cn1c(Cc2ccccc2)n[nH]c1=S	ALR inh 92
CCN1CCCc2cc(CN(CCN3CCOCC3)C(=S)Nc3ccccc3C)ccc21	ALR inh 98.7
Cn1c(=O)c2cc(S(=O)(=O)N3CCN(Cc4ccccc4)CC3)ccc2n(C)c1=O	none (no result: APOBEC3G inh, ALR inh, A3A deaminase, aDG glyco act, PHOSPHO1 block)
C[C@H](O)[C@@H]1CN2CCc3ccc(-c4ccc5c(c4)OCO5)cc3[C@@H]2C[C@@H]1N(C)Cc1ccccc1	none (no result: APOBEC3G inh, ALR inh, A3A deaminase, aDG glyco act, PHOSPHO1 block)
CCOC(=O)c1cc(C#N)c(N2CCN(c3ccc(OC)cc3)CC2)[nH]c1=O	ALR inh 92.7
CC(C)COP(=O)(OCC(C)C)C(O)c1ccc(N(C)C)cc1 (configuration not stated)	ALR inh 92
Cc1cccc(C)c1NC(=O)[C@H]1CC(=O)O[C@@H]1c1ccccc1	none (no result: APOBEC3G inh, ALR inh, A3A deaminase, aDG glyco act, PHOSPHO1 block)
Cc1ccc(NC2CCCN(C(=O)c3ccccn3)C2)cc1C (configuration not stated)	ALR inh 98.9
Cc1ccc(N(CC(=O)Nc2ccccc2C(=O)NCc2ccco2)S(=O)(=O)c2ccccc2)cc1C	ALR inh 96.4
Cn1c(=O)c2cc(NC(=O)OCCF)ccc2n1Cc1cccc(C(F)(F)F)c1	none (no result: APOBEC3G inh, ALR inh, A3A deaminase, PHOSPHO1 block)
Nc1[nH]c(C(=O)c2ccccc2)c(-c2ccccc2C(F)(F)F)c1C(=O)c1cccs1	none (no result: APOBEC3G inh, ALR inh, A3A deaminase, PHOSPHO1 block)
CN[C@H]1C[C@H]2c3[nH]c4cccc(-c5cccc(F)c5)c4c3CCN2C(=O)[C@H]1[C@H](C)O	none (no result: APOBEC3G inh, ALR inh, A3A deaminase, aDG glyco act, PHOSPHO1 block)
CC(C)c1ccc(NC2CCCN(C(=O)CCc3cn[nH]c3)C2)cc1 (configuration not stated)	ALR inh 98
NS(=O)(=O)c1ccc(Sc2nc3ccccc3s2)c([N+](=O)[O-])c1	ALR inh 98
COc1ccc(CN2CCN(c3ccccc3OC)CC2)cc1OC	none (no result: PHOSPHO1 block)
O=C(NC(=S)Nc1ccccc1)c1cc(-c2ccccc2)nc2ccccc12	none
Cc1ccc(C(=O)Nc2ccccc2N2CCCC2)cc1S(=O)(=O)N1CCOCC1	ALR inh 98 (no result: PHOSPHO1 block)
CCOC(=O)c1cc(C#N)c(SCC(=O)c2cc(C#N)c(SC)nc2C)nc1C	PHOSPHO1 block 73.2
C=CCN1[C@@H](C)COc2cccc(N3CCCC3)c2S1(=O)=O	none (no result: APOBEC3G inh, ALR inh, A3A deaminase, aDG glyco act, PHOSPHO1 block)
Cc1ccc(C)c(-n2c(-c3csc(C)c3)n[nH]c2=S)c1	PHOSPHO1 block 97
N#CC(C#N)=C1CCc2ccccc2N1	none (no result: ALR inh)
O=C(NCC1CCCO1)c1ccc2c(c1)N(Cc1ccccc1)CCS2 (configuration not stated)	ALR inh 99
CC(C)(C)OC(=O)/C=C/[C@@H](CCCCl)Sc1ccc(C(C)(C)C)cc1	none (no result: APOBEC3G inh, ALR inh, A3A deaminase, aDG glyco act, PHOSPHO1 block)
COC(=O)[C@]12C[C@H](CC(=O)NCCCCc3ccccc3)C(=O)N(Cc3ccccc3)C1=C[C@H](C1CCCC1)O[C@@H]2C	none (no result: APOBEC3G inh, ALR inh, A3A deaminase, aDG glyco act, PHOSPHO1 block)
O=C(Nc1ccc2c(c1)OCO2)c1cc(C2CCCN(C(=O)C3CCCCC3)C2)on1 (configuration not stated)	none (no result: APOBEC3G inh, ALR inh, A3A deaminase, PHOSPHO1 block)
CSc1nc(C(=O)N2CCCC(N3CCN(c4ccccc4C)CC3)C2)cs1 (configuration not stated)	none
CN(C)CCCNC(=S)Nc1ccc(Oc2ccccc2)cc1	ALR inh 93
Cc1ccc2c(c1)N(CCCC(=O)NCc1cccs1)C(=O)CO2	none (no result: APOBEC3G inh, ALR inh, A3A deaminase, aDG glyco act, PHOSPHO1 block)
CCN1CCN(CCCNC(=O)c2ccc3c(c2)N(Cc2ccc(C)cc2)CCS3)CC1	ALR inh 99 (no result: rCAG binder)
O=c1ccn2c(n1)OC1CC2OC1COC(c1ccccc1)(c1ccccc1)c1ccccc1 (configuration not stated)	none (no result: APOBEC3G inh, ALR inh, A3A deaminase, aDG glyco act, PHOSPHO1 block)
CC(=O)Nc1ccc2c(c1)NC(=O)CC2	none
CCOc1cnn(-c2ccccc2)c(=O)c1Cl	ALR inh 96.5
CCOC(=O)C1CCCN(C2=NC(=O)/C(=C/c3ccc(O)c(OCC)c3)S2)C1 (configuration not stated)	ALR inh 96
CCOc1ccc(CCNC(=O)c2cc(-c3ccccc3)c(N3CCOCC3)s2)cc1OC	none (no result: APOBEC3G inh, ALR inh, A3A deaminase, aDG glyco act, PHOSPHO1 block)
COc1ccc(NC2CCCN(C(=O)c3c(C)noc3C)C2)cc1 (configuration not stated)	ALR inh 98.8
COc1ccc(NC(=O)CCCNC(=O)c2ccc(Cl)cc2)cc1S(=O)(=O)N1CCOCC1	none (no result: APOBEC3G inh, ALR inh, A3A deaminase, PHOSPHO1 block)
O=C(/C=C/c1ccco1)Nc1ccccc1N1CCCC1	ALR inh 99
CCOc1cc(/C=N/NC(=O)C(C)Sc2ccccc2)ccc1O (configuration not stated)	ALR inh 99
CCOc1ccc(Cl)cc1S(=O)(=O)N1CCC(C(=O)NCC2CCCO2)CC1 (configuration not stated)	none
CN=c1scc(C)n1/N=C/c1cc(Br)c(O)c(Br)c1	none (no result: ALR inh)
O=C(/C=C/c1cn(-c2ccccc2)nc1-c1cccnc1)N1CCCC1	none (no result: APOBEC3G inh, ALR inh, A3A deaminase)
OCCCNc1nc(-c2ccc(Cl)cc2)nc2ccccc12	ALR inh 98
O=C1C(=O)N(c2nccs2)C(c2ccccc2)/C1=C(\O)c1ccc2c(c1)OCCO2 (configuration not stated)	none (no result: rCAG binder)
Cc1ccsc1C(=O)Nc1ccccc1N1CCCC1	ALR inh 99 (no result: PHOSPHO1 block)
COc1cc(OC)cc(C(=O)N2CCCC(Nc3ccc(F)cc3)C2)c1 (configuration not stated)	ALR inh 99
CC(C)c1[nH]nc2c1C(c1ccccc1)N(Cc1ccccc1)C2=O (configuration not stated)	none (no result: APOBEC3G inh, ALR inh, A3A deaminase, aDG glyco act, PHOSPHO1 block)
C=CCN1C(C(=O)OC)CN(Cc2cn(Cc3ccc(Cl)cc3)nn2)CCS1(=O)=O (configuration not stated)	none (no result: APOBEC3G inh, ALR inh, A3A deaminase, aDG glyco act, PHOSPHO1 block)
O=C(O)CCN1Cc2ccccc2C1=O	none
Cc1nc(NC(=O)c2ccccc2)sc1-c1csc(Nc2cccc(F)c2)n1	ALR inh inconclusive (no result: aDG glyco act, rCAG binder)
CC1=C2NC(N)=[N+](CC3CC3)C(Cc3ccccc3)[C@@H]2n2c(=O)n(-c3ccccc3)c(=O)n2C1 (some centres not stated)	none (no result: APOBEC3G inh, ALR inh, A3A deaminase, aDG glyco act, PHOSPHO1 block)
Cc1noc(C)c1CSc1nc2ccccc2[nH]1	ALR inh 99
O=C(COC(=O)COc1ccc(Nc2ccccc2)cc1)NCc1ccco1	ALR inh 99.7
COc1cc(O)c(C(CC(=O)N2CCCC2)c2ccc(N(C)C)cc2)c(OC)c1 (configuration not stated)	ALR inh 98.2
COCC(C)OC(=O)/C(C#N)=C\c1coc2ccc(C)cc2c1=O (configuration not stated)	ALR inh 96 (no result: APOBEC3G inh, A3A deaminase)
CC(=O)N=c1c(C#N)cc2c(=O)n3ccccc3nc2n1CCCOC(C)C	none (no result: ALR inh)
CN(C)c1ccc(Nc2cc(Cl)ncn2)cc1	ALR inh 99
C/C=C/C(=O)N1CCC(C(=O)NCC2COc3ccccc3O2)CC1 (configuration not stated)	none (no result: APOBEC3G inh, ALR inh, A3A deaminase, aDG glyco act, PHOSPHO1 block)
COC(=O)c1c(C(=O)OC)c(-c2ccc(C)cc2)n2c1CS(=O)(=O)C2	none
Cn1cccc1[C@]1(O)C(=O)Nc2ccc(F)cc21	none (no result: APOBEC3G inh, ALR inh, A3A deaminase, aDG glyco act, PHOSPHO1 block)
O=C(Nc1sc2c(c1C(=O)O)CCCC2)c1cccc(Cl)c1	rCAG binder 84.4
COC(=O)[C@]12C[C@H](CC(=O)N3CCC(c4ccccc4)CC3)C(=O)N(CCc3ccc(OC)c(OC)c3)C1=C[C@H](C(C)(C)C)O[C@@H]2C	none (no result: APOBEC3G inh, ALR inh, A3A deaminase, aDG glyco act, PHOSPHO1 block)

Compound activity from PubChem BioAssay.
